CHT block = inhibitors of human choline transporter CHT | Q9GZV3 | B-score at 10 µM | CHT-expressing cells, membrane potential dye, choline response; active compounds read low | 0.86% of 310,000 active;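 active = B-score over 3 SD under the library average, and starting fluorescence ratio not unusually high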;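 note: choline stimulus applied at its EC90 after an EC20 pre-addition; B-score computed on integrated fluorescence ratio after choline addition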
Target sequence (Q9GZV3 whole entry, looked up): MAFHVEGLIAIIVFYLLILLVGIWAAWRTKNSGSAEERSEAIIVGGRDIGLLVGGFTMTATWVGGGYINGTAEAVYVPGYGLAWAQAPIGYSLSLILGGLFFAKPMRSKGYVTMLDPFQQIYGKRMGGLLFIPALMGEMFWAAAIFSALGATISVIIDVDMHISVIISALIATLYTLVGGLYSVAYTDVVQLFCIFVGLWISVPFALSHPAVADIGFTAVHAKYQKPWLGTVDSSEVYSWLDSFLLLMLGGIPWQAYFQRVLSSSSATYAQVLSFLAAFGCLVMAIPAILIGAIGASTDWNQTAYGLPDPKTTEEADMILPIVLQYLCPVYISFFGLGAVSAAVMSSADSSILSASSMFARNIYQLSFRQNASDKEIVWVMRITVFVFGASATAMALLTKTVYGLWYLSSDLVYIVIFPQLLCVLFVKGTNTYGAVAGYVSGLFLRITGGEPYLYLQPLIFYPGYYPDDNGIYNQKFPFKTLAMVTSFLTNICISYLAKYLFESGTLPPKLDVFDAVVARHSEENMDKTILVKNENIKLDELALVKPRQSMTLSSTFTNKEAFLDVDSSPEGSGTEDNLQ
TMEM16A act = activates or potentiates the mouse TMEM16A chloride channel | HEK293 TMEM16A/YFP-H148Q/I152L, iodide quench fluorescence; active compounds read low | Q8BHY3 | B-score at 10 µM | 0.3% of 340,000 active;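 active = fluorescence-ratio B-score plate-corrected deviation score at least 3 library SD below zero, with starting fluorescence score within 5 deviations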;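 note: channel opened by trigger with iodide after compound preincubation; score built on the fluorescence ratio of max minus min over baseline; more negative score means more quench and so TMEM16A activation or potentiation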
ANO1 block = blocks the mouse calcium-activated chloride channel TMEM16A | 1.2% of 310,000 active | HEK293 TMEM16A/YFP iodide influx fluorescence, ionomycin | AID 588511 | normalized B-score (activity score, 25-100; higher = stronger inhibition) at 10 µM | Q8BHY3;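 active = ratio plate-corrected score three or more library SD toward inhibition, starting fluorescence score within five deviations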;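 note: score derived from kinetic fluorescence span divided by baseline fluorescence per well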
Rce1 inh = yeast Ras-converting enzyme inhibition. yeast membranes, quenched prenylated peptide cleavage fluorescence. 0.27% of 290,000 active. Q03530. AID 2563. calls only;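 active = fall in fluorescence gain of 50% or more versus controls, with final raw signal at or below 3038400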;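 note: plate controls were neutral control wells for no effect and wells lacking membranes for full effect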
Kir21 inh = blocks the mouse Kir2.1 inward-rectifier potassium channel; P35561; HEK293-Kir2.1, FluxOR thallium flux fluorescence; active compounds read low; B-score at 10 µM; 0.85% of 310,000 active;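 active = fluorescence ratio B-score at or below minus 3 SD of library scores, with starting-brightness B-score within 2 SD, cut at about -4.2 in these data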;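 note: channel flux triggered by added potassium and thallium sulfate stimulus; B-score of peak minus minimum fluorescence over baseline after thallium stimulus; more negative B-score means stronger Kir2.1 block with less thallium influx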
CHT allo act = human CHT allosteric activation | Q9GZV3 | CHT-expressing cells, membrane potential dye, choline EC20; active compounds read high; LV-AA mutant CHT in HEK293 cells | B-score at 10 µM | 0.49% of 310,000 active;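 active = initial fluorescence not abnormally high and integrated response B-score, plate-corrected, over 3 SD above library mean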
TMEM16A reconf = TMEM16A (mouse) chloride channel inhibition, re-confirmation; 39% of 2,300 active; shares compounds with ANO1 block; inhibition, % at 10 µM; HEK293 TMEM16A/YFP-H148Q, iodide quench fluorescence; ionomycin added to raise cell calcium;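 active = mean duplicate percent inhibition, scaled so buffer wells are 0 and the reference blocker 100, over three buffer SD above buffer mean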
TMEM16A Ca cntr = alters calcium mobilization in TMEM16A HEK293 cells, counter-screen. shares compounds with ANO1 block. TMEM16A/YFP HEK293, Fluo4 calcium mobilization. calcium response (% of ionomycin), % at 10 µM. 2% of 2,300 active;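 active = duplicate-averaged calcium signal over 20% of the ionomycin maximum, relative to buffer baseline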;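 note: each well's signal is peak minus trough fluorescence divided by its pre-addition baseline; 0% = buffer wells and 100% = ionomycin wells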
YFP-HEK293 quench = acts in parental YFP-HEK293 cells lacking TMEM16A, counter-screen; shares compounds with ANO1 block; iodide YFP quench, ionomycin; YFP ratio F(max-min)/F0 at 10 µM; 2,300 tested, under 10 active; AID 652233;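 active = yellow fluorescent protein signal ratio exceeding the buffer control mean by over 5 SD of those controls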;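 note: ratio is mean of duplicate wells from kinetic YFP trace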
ClC-1 inh = selectivity of TMEM16A inhibitors: inhibition of rat ClC-1 chloride channel; shares compounds with ANO1 block; CHO ClC-1-YFP, iodide influx fluorescence quench; iodide control reads 0, buffer control 100; ratio percent, % at 10 µM; 2,300 tested, under 10 active; AID 652236;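 active = duplicate-mean ratio percent above the mean of iodide-only control wells, which defines zero, plus 5 of their SD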;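 note: higher percent means stronger block of ClC-1 iodide influx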
Numbers without * were called inactive; i = inactive; . = no result given. An excerpt weighted towards active compounds, which were near 3.2% of everything screened.

SMILES | CHT block | TMEM16A act | ANO1 block | Rce1 inh | Kir21 inh | CHT allo act | TMEM16A reconf | TMEM16A Ca cntr | YFP-HEK293 quench | ClC-1 inh
COc1cc(NC(=O)CC(C)S(=O)(=O)c2ccc3c(c2)NC(=O)CO3)cc(OC)c1OC (configuration not stated) | i | i | i | i | 0.03 | i | . | . | . | .
N#CC1=C2SCC(O)(c3ccccc3)N2C(=O)CC1c1ccccc1 (configuration not stated) | i | i | 100* | i | -1.1 | i | 16.5%* | i | -0.955 | -16.0
CCOC(=O)C1=C(CSc2nc3ccccc3s2)NC(=O)NC1c1ccc(OC)cc1 (configuration not stated) | i | i | 25* | . | -1.39 | i | i | i | -1.1 | -16.0
Cc1cccc(-n2nc3c(c2NC(=O)c2ccc4c(c2)OCO4)CS(=O)(=O)C3)c1C | i | i | i | i | 0.2 | i | . | . | . | .
COc1ccc(N2CCN(C(=O)c3ccc(C)c(Cl)c3)CC2)cc1 | i | i | 25* | i | 0.02 | i | i | i | -1.03 | 0.5
O=C(Nc1cccc(S(=O)(=O)N2CCOCC2)c1)C1=NN(c2ccccc2)C(=O)CC1 | i | i | i | i | 2.55 | i | . | . | . | .
COC(=O)c1sc(N2C(=O)C(O)=C(C(=O)c3ccc(C)o3)C2c2cc(OC)ccc2OC)nc1C (configuration not stated) | i | i | i | i | 1.4 | i | . | . | . | .
CCOC(=O)[C@H]1[C@H]2COc3ccc(C)cc3[C@@H]2N2C(=O)[C@@H](C)NC(=O)[C@@]12C | . | i | . | . | . | . | . | . | . | .
COc1cc2c(cc1NCc1ccccn1)oc1ccccc12 | i | i | 100* | i | -0.63 | i | i | i | -1.04 | -13.0
CCOC(=O)C(CSCC(=O)c1ccc(Cl)cc1)NC(=O)OC(C)(C)C (configuration not stated) | i | i | 100* | i | -5.67* | i | i | i | -1 | -4.0
CC(=O)NCCc1nc2cc(NC(=O)COc3cccc(C)c3)ccc2n1C | i | i | i | i | 0.32 | i | . | . | . | .
COc1ccc(OC)c(CN2CCN(Cc3cccc4ccccc34)CC2)c1 | i | i | i | i | -0.38 | i | . | . | . | .
O=C(NN=C1CCCCCC1)c1ccc(Cl)s1 | i | i | i | i | -0.02 | i | . | . | . | .
O=S(=O)(Nc1nc2ccccc2nc1N1CCN(c2ccccc2F)CC1)c1ccc(Cl)cc1 | i | i | 100* | . | 2.24 | i | 38.0%* | i | -0.99 | -10.5
Cc1cc(C)nc(/N=C(\N)Nc2ccc(S(=O)(=O)O)cc2)n1 | . | i | . | i | -0.32 | . | . | . | . | .
Cc1nc2ccccc2n1Cc1ccc(Cl)cc1 | i | i | 25* | i | 1.22 | i | 42.0%* | i | -1.09 | -25.5
Cc1nnc(SCC(=O)NCc2ccco2)n1-c1ccccc1 | i | i | i | i | -0.16 | i | . | . | . | .
CC(C)C(=O)c1cc2c(cc1NC(=O)c1ccccc1)OCCO2 | i | i | 100* | i | 1.63 | i | i | i | -1.28 | -12.5
COC(=O)C(Cc1ccc(OC(=O)c2ccccc2Cl)cc1)N1Cc2ccccc2C1=O (configuration not stated) | i | i | 100* | i | 0.11 | i | i | i | -1 | -5.0
CC(OC(=O)CCN1C(=O)C2CC=CCC2C1=O)C(=O)Nc1cccc(Cl)c1 (configuration not stated) | i | i | i | i | 0.18 | i | . | . | . | .
